Measured values from PubChem BioAssay AID686978 (National Center for Advancing Translational Sciences (NCATS), 2013).
Screen size: about 420,000 compounds; about 64,000 (15%) were called active. About 27% were inconclusive and are not listed. Calls follow the shape of the dose curve; as a rule, active = well fitted inhibition curve with a large enough effect; inconclusive = small, poorly fitted or top-dose-only effect; inactive = flat fitted curve, though single readings scatter. These entries were drawn from the full list. Where a call stands in place of a potency, no number is given.

Experiment: qHTS for Inhibitors of human tyrosyl-DNA phosphodiesterase 1 (TDP1): qHTS in cells in absence of CPT; also: nearly all actives have a fitted effect of over 55% in size
Settings: DT40 Tdp1-/- hTDP1 cells, no CPT, ATP luminescence, 48 h; activity change, negative = growth inhibition: at 46.2 µM (top of the series)
Summary of the method: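 No-CPT arm: Tdp1-/-;hTDP1 DT40 cells (400/well) plus compounds, incubated ≥48 hr at 37 °C. Readout CellTiter-Glo luminescence.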
Potency is read from the fitted curve at half-maximal effect.

Row | Structure (SMILES) | Potency
1 | CCCc1nc2ccccc2c(C(=O)OCc2nnc(-c3cc(OC)c(OC)c(OC)c3)o2)c1CC | 23.1 µM (active)
2 | CCOc1ccc2oc(C(=O)N(CC)CC(=O)Nc3ccc(NC(C)=O)cc3)c(C)c2c1 | inactive
3 | CCOc1ncccc1C(=O)N(CC)CC(=O)Nc1ccc(NC(C)=O)cc1 | inactive
4 | COc1ccc(C(=O)NCc2nnc(SCCOc3ccccc3)n2C)cc1 | 29.1 µM (active)
5 | CCOc1c2ccc(C(=O)NCc3ccc4c(c3)OCO4)cc2nn1C | inactive
6 | COc1ccc(NC(=O)CCCC(=O)c2ccccc2)cc1 | inactive
7 | CCOC(=O)COc1ccc([N+](=O)[O-])cc1 | inactive
8 | CCOC(=O)N1CCN(C(=O)c2ccc(S(=O)(=O)Nc3cccc(C(F)(F)F)c3)cc2)CC1 | 6.51 µM (active)
9 | Cc1ccc(Cn2cc(C(=O)NN)c(=O)c3ccc(F)cc32)cc1 | inactive
10 | O=S(=O)(Nc1n[nH]c(C(F)(F)F)n1)c1ccccc1 | inactive
11 | CN(CC(=O)NC1CCCCC1)S(=O)(=O)c1cccc2cccnc12 | inactive
12 | COc1cc(NS(=O)(=O)c2ccc3ccccc3c2)c2ncccc2c1 | 7.31 µM (active)
13 | COc1ccc(-c2[nH]nc(-c3ccccc3)c2-c2nc3ccccc3[nH]2)cc1 | inactive
14 | COC(=O)c1ccccc1NC(=O)c1ccccc1NS(C)(=O)=O | inactive
15 | Cc1ccc(F)c(S(=O)(=O)NC(=O)C2(C)CCN2C(=O)CCc2cccs2)c1 (stereo not drawn) | inactive
16 | CN(C(=O)CSc1nnc(C2CC2)n1C)C1CCCc2ccccc21 (stereo not drawn) | inactive
17 | O=C(Nc1ccccc1C(=O)NCCCn1ccnc1)c1ccc(Cl)cc1Cl | inactive
18 | O=C(CNS(=O)(=O)c1ccccc1)N1CCN(C(=O)c2ccco2)CC1 | inactive
19 | CC1(c2ccc3ccccc3c2)NC(=O)N(CC(N)=O)C1=O (stereo not drawn) | inactive
20 | O=C(CN1CCC(O)(c2ccccc2)CC1)Nc1ccc2c(c1)OCCO2 | inactive
21 | Cc1cccc(C)c1NC(=O)CCS(=O)(=O)c1cccc2nsnc12 | inactive

Row | Structure (SMILES) | Potency
22 | Cc1noc(C)c1NC(=O)Nc1cccc2c1O[C@H](CN(C)S(=O)(=O)c1c(C)noc1C)[C@@H](C)CN([C@H](C)CO)C2=O | inactive
23 | Cc1cc(Nc2ccccc2)nc(N)n1 | inactive
24 | O=C(COc1ccc2ccc(=O)oc2c1)NCC(O)c1ccccc1 (stereo not drawn) | inactive
25 | COc1cccc(OC)c1C(=O)Nc1ccc(N2CCCCC2)cc1 | inactive
26 | COc1cc(C(=O)NC(=S)NCc2ccco2)cc(OC)c1OC | 20.6 µM (active)
27 | CCN(CC)CCCNC(=O)Cn1cnc2sc(C)c(S(=O)(=O)N3CCN(c4ncccn4)CC3)c2c1=O | inactive
28 | O=C(CSc1nc(-c2ccco2)cc(C(F)(F)F)n1)NCc1cccs1 | inactive
29 | COc1ccc(N(Cc2ccccc2)S(=O)(=O)c2cccc(C(=O)O)c2)cc1 | inactive
30 | CS(=O)(=O)N1CCN=C1SCc1ccc(F)cc1 | inactive
31 | CCc1nnc(NC(=O)CSc2nnc(Cc3ccccc3)n2-c2ccc(OC)cc2)s1 | inactive
32 | COc1ccc(OCC(=O)NNC(=O)C2CCC2)cc1 | inactive
33 | COC(=O)C(NC(C)=O)(Nc1nc2c(s1)CCCC2)C(F)(F)F (stereo not drawn) | inactive
34 | Cc1ccc(S(=O)(=O)C2(S(=O)(=O)c3ccc(C)cc3)CCCC2)cc1 | 6.51 µM (active)
35 | COc1ccc(S(=O)(=O)N2CCC(C(=O)OCC(=O)c3ccccc3)CC2)cc1[N+](=O)[O-] | inactive
36 | CC(=O)OC1CCC2(O)CC1(C)CCC1C2CC1(C)C (stereo not drawn) | inactive
37 | Cc1c(CN2CCC(n3nccc3NC(=O)CCc3ccccc3)CC2)cnn1C | inactive
38 | Cc1ccc(S(=O)(=O)/N=C(/Nc2ccccn2)c2ccc(Cl)cc2)cc1 | inactive
39 | COc1cccc(C(=O)N(Cc2cccc(Cl)c2)Cc2ccco2)c1 | 14.6 µM (active)
40 | O=C(Nc1cccc(C(=O)N2CCCC2)c1)c1ccccc1 | inactive
41 | COCCn1cnc2c1c(=O)n(CC(=O)NN)c(=O)n2Cc1ccccc1 | inactive
42 | C#CCNC(=O)C[C@@H]1C[C@@]2(C(=O)OCC)CCCC=C2N(Cc2ccco2)C1=O | inactive

Row | Structure (SMILES) | Potency
43 | COc1ccc(C(=O)OCC(=O)NCCCc2ccccc2)cc1OC | inactive
44 | COc1cccc(NC(=O)C2c3cc(OC)c(OC)cc3C(=O)N(C)C2c2cccnc2)c1 (stereo not drawn) | inactive
45 | COc1ccccc1OCC(=O)Nc1c2c(nn1-c1ccc(F)cc1)CS(=O)(=O)C2 | inactive
46 | Cc1ccc(C(=O)NC2CC(C)(C)NC(C)(C)C2)c(C)c1 | inactive
47 | O=S1(=O)CCN(Cc2ccccc2)CC1 | inactive
48 | NS(=O)(=O)c1ccc(CNC(=O)c2cc(S(=O)(=O)N3CCOCC3)ccc2N2CCCC2)cc1 | inactive
49 | Cc1ccc(SCC(=O)NC(=O)NCc2ccco2)c(C)c1 | inactive
50 | Cc1noc(NS(=O)(=O)c2ccc(NC(=O)C34CCC(CC3)C4)cc2)c1C | inactive
51 | O=C(Nc1ncccc1O)c1ccc(S(=O)(=O)N2CCCC2)cc1 | 18.4 µM (active)
52 | Cc1cc(C)cc(C(=O)N2CCN=C2SCc2ccc([N+](=O)[O-])cc2)c1 | inactive
53 | CCOc1ccc(NC(=O)CSc2nncn2C)cc1 | inactive
54 | NC(=O)C1CCN(C(=O)CC2C(=O)NCCN2Cc2cccc(Oc3ccccc3)c2)CC1 (stereo not drawn) | inactive
55 | O=C(/C(=C/c1cccc(Cl)c1)c1nc2ccccc2[nH]1)c1ccccc1 | 23.1 µM (active)
56 | CCOC(=O)c1c(C)[nH]c(C(=O)OCC(=O)N2CCCC2=O)c1C | inactive
57 | CC1=CC=CN2C1=NC(=O)CC2(C)C(=O)N(CC(=O)NC1CCCC1)c1ccccc1C (stereo not drawn) | inactive
58 | CCN(CC)C(=O)C1=C(C)N(Cc2ccc(OC)cc2)C(=O)C(CC(=O)NCc2ccco2)C1 (stereo not drawn) | inactive
59 | S=c1[nH]nc(Nc2ccccc2)s1 | inactive
60 | CSc1sc(C(=O)NNC(=O)c2ccc(Cl)cc2)c2c1C=CCC2 | inactive
61 | CCOc1ccccc1/C=c1\sc2nc(-c3ccco3)nn2c1=O | inactive
62 | COC(=O)c1sc(-c2ccc(C(C)(C)C)cc2)cc1NC(=O)/C=C/C(=O)O | 4.61 µM (active)
63 | CCCS(=O)(=O)Nc1cccc(-c2cn3ccsc3n2)c1 | 25.9 µM (active)
